{"source": "PubChem BioAssay (NCATS)", "key": {"[1]": {"tested_on": "Zika virus NS2B-NS3 protease (unlinked complex)", "assay": "Primary screen GU Rhodamine qHTS for Zika virus inhibitors: Unlinked NS2B-NS3 protease assay (AID 1347159); also: nearly all actives have a fitted effect of over 60% in size", "method_in_brief": "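Enzyme 25 nM in Tris-HCl pH 8.0 + 0.01% Tween 20; compounds up to 114 microM, 15 min RT dark; + Rhod110 substrate 1.5 microM; read t0 and 15 min; delta fluorescence → % inhibition → 4-parameter Hill fit.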"}, "[2]": {"tested_on": "Zika virus NS2B-NS3 protease (linked construct)", "assay": "Primary screen NINDS Rhodamine qHTS for Zika virus inhibitors (AID 1347160); also: nearly all actives have a fitted effect of over 55% in size", "method_in_brief": "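Enzyme (25 nM, linked NS2B-NS3) was preincubated 15 min with compound in 10 mM Tris-HCl pH 8.0, 0.01% Tween 20. Rhodamine110 substrate (1.5 microM) was then added and fluorescence read at start and after 15 min.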"}}, "note": "Records with an inconclusive call do not appear. Entries that show only a call come without a potency. A number with no mark means an inactive call. Calls of active or inactive are those of the source. Calls follow the shape of the dose curve; as a rule, active = well fitted inhibition curve with a large enough effect; inconclusive = small, poorly fitted or top-dose-only effect; inactive = no such curve, though single readings can be large or run the other way. *1 amine or outer side, *2 acyl side, *3 side chain or, on linkers, in order; H or OH if unused. Where a SMILES comes first, the peptide text is derived from it. [ ]: non-standard residue; d: D form. X4 = CC(C)=CCc1cc(C(O)C(N[*:1])C(=O)[*:2])ccc1O"}
{"smiles": "CC1(C)CC[C@]2(C(=O)O[C@@H]3O[C@H](CO)[C@@H](O)[C@H](O)[C@H]3O)CC[C@]3(C)C(=CCC4[C@@]5(C)CC[C@H](O[C@@H]6O[C@H](C(=O)O)[C@@H](O)[C@H](O[C@@H]7O[C@H](CO)[C@H](O)[C@H](O)[C@H]7O)[C@H]6O)C(C)(C)C5CC[C@]43C)C2C1", "note": "(some centres not stated)", "values": [{"measurement": "Potency", "setting": "[1]", "result": "inactive"}, {"measurement": "Potency", "setting": "[2]", "result": "inactive"}]}
{"smiles": "CC(C)=CCc1cc(C(O)C2NC(=O)CNC(=O)C(Cc3c[nH]c4ccccc34)NC(=O)C3CCCN3C(=O)CNC(=O)C(C(C)C)NC(=O)CNC2=O)ccc1O", "note": "(configuration not stated) (cyclo(G[X4]GVGPW); configuration not given here)", "values": [{"measurement": "Potency", "setting": "[1]", "result": "inactive"}, {"measurement": "Potency", "setting": "[2]", "result": "inactive"}]}
{"smiles": "COc1ccc(C(O)C(C)OC2OC(CO)C(O)C(O)C2O)cc1", "note": "(configuration not stated)", "values": [{"measurement": "Potency", "setting": "[1]", "result": "inactive"}, {"measurement": "Potency", "setting": "[2]", "result": "inactive"}]}
{"smiles": "CC(=O)C1=CCC2C3CCC4CC(O[C@@H]5O[C@H](CO)[C@@H](O[C@@H]6O[C@@H](C)[C@H](O)[C@@H](O)[C@H]6O)[C@H](O)[C@H]5O[C@@H]5O[C@H](CO)[C@@H](O)[C@H](O)[C@H]5O)CCC4(C)C3CCC12C", "note": "(some centres not stated)", "values": [{"measurement": "Potency", "setting": "[1]", "result": "inactive"}, {"measurement": "Potency", "setting": "[2]", "result": "inactive"}]}
{"smiles": "N#Cc1ccc(C(=O)N2CCC3(CC2)N=C(N)c2c(F)ccc(F)c2N3)cn1", "values": [{"measurement": "Potency", "setting": "[1]", "result": "inactive"}, {"measurement": "Potency", "setting": "[2]", "result": "inactive"}]}
{"smiles": "C=CC(C)(CC/C=C(\\C)C(=O)OC)OC1OC(COC(=O)CC(C)(O)CC(=O)O)C(OC2OC(CO)C(O)C(O)C2O)C(O)C1O", "note": "(configuration not stated)", "values": [{"measurement": "Potency", "setting": "[1]", "result": "inactive"}, {"measurement": "Potency", "setting": "[2]", "result": "inactive"}]}
{"smiles": "CC1(c2nc3c(C(N)=O)cccc3[nH]2)CCCN1", "note": "(configuration not stated)", "values": [{"measurement": "Potency", "setting": "[1]", "result": "inactive"}, {"measurement": "Potency", "setting": "[2]", "result": "inactive"}]}
{"smiles": "O=C1NC(Cc2c[nH]c3ccccc23)C(=O)NC1Cc1cnc[nH]1", "note": "(configuration not stated)", "values": [{"measurement": "Potency", "setting": "[1]", "result": "inactive"}, {"measurement": "Potency", "setting": "[2]", "result": "inactive"}]}
{"smiles": "CCOc1cc(C)c(Cl)cc1S(=O)(=O)n1cnc2ccccc21", "values": [{"measurement": "Potency", "setting": "[1]", "result": "inactive"}, {"measurement": "Potency", "setting": "[2]", "result": "inactive"}]}
{"smiles": "C=C1CC2C(C)(CCC(=O)O)C(C(C)(C)O)CCC2(C)C2C(=O)OC(C)(C(=O)OC)C(=O)C12C", "note": "(configuration not stated)", "values": [{"measurement": "Potency", "setting": "[1]", "result": "inactive"}, {"measurement": "Potency", "setting": "[2]", "result": "inactive"}]}
{"smiles": "CCN1CCN(Cc2ccc(NC(=O)c3ccc(C)c(NC(=O)c4cncc(-c5cccs5)c4)c3)cc2C(F)(F)F)CC1", "values": [{"measurement": "Potency", "setting": "[1]", "result": "inactive"}, {"measurement": "Potency", "setting": "[2]", "result": "inactive"}]}
{"smiles": "COc1cc2ncnc(Nc3ccc(O)cc3)c2cc1OC", "values": [{"measurement": "Potency", "setting": "[1]", "result": "inactive"}, {"measurement": "Potency", "setting": "[2]", "result": "inactive"}]}
{"smiles": "COc1cc(O)cc(C)c1C(=O)O[C@@H]1[C@H](O)[C@@H](CO)O[C@H]1n1ccc(=O)[nH]c1=O", "values": [{"measurement": "Potency", "setting": "[1]", "result": "inactive"}, {"measurement": "Potency", "setting": "[2]", "result": "inactive"}]}
{"smiles": "Cc1c(CN2CCN(C(=O)C(C)O)CC2)sc2c(N3CCOCC3)nc(-c3cnc(N)nc3)nc12", "note": "(configuration not stated)", "values": [{"measurement": "Potency", "setting": "[1]", "result": "inactive"}, {"measurement": "Potency", "setting": "[2]", "result": "inactive"}]}
{"smiles": "C=C(C)C1CC[C@]2(C(=O)O)CC[C@]3(C(=O)O)[C@H](CCC4[C@@]5(C)CC[C@H](O)C(C)(C)C5CC[C@]43C)C12", "note": "(some centres not stated)", "values": [{"measurement": "Potency", "setting": "[1]", "result": "inactive"}, {"measurement": "Potency", "setting": "[2]", "result": "inactive"}]}
{"smiles": "C=C(F)c1sc(CNCCCNc2cc(=O)c3ccccc3[nH]2)c(C)c1Br", "values": [{"measurement": "Potency", "setting": "[1]", "result": "inactive"}, {"measurement": "Potency", "setting": "[2]", "result": "inactive"}]}
{"smiles": "C[C@@H]1C(=O)O[C@H]2[C@@H](O)C34[C@H]5C[C@@H](C(C)(C)C)C36[C@@H](OC(=O)[C@@H]6O)O[C@@]4(C(=O)O5)[C@@]12O", "note": "(some centres not stated)", "values": [{"measurement": "Potency", "setting": "[1]", "result": "inactive"}, {"measurement": "Potency", "setting": "[2]", "result": "inactive"}]}
{"smiles": "N#Cc1ccc(-c2cnc3[nH]cc(NC(=O)c4cccnc4)c3c2)cc1", "values": [{"measurement": "Potency", "setting": "[1]", "result": "inactive"}, {"measurement": "Potency", "setting": "[2]", "result": "inactive"}]}
{"smiles": "O=C(c1cc2c(cc1F)OC(c1ccc(F)cc1)(c1ccc(Cl)cc1Cl)O2)N1CCOCC1", "note": "(configuration not stated)", "values": [{"measurement": "Potency", "setting": "[1]", "result": "inactive"}, {"measurement": "Potency", "setting": "[2]", "result": "inactive"}]}
{"smiles": "C/C=C/C=C/C(=O)N1CC[C@]23c4ccccc4N[C@H]4N(C)c5cccc6c5[C@@]42CCN([C@H]6C2OC2(C)C)[C@H]13", "note": "(some centres not stated)", "values": [{"measurement": "Potency", "setting": "[1]", "result": "inactive"}, {"measurement": "Potency", "setting": "[2]", "result": "inactive"}]}
{"smiles": "CC12CCC(OC3OC(CO)C(O)C(OC4OC(CO)C(O)C(O)C4O)C3O)CC1CCC1C2CCC2(C)/C(=C3/COC(=O)C3)CCC12O", "note": "(configuration not stated)", "values": [{"measurement": "Potency", "setting": "[1]", "result": "inactive"}, {"measurement": "Potency", "setting": "[2]", "result": "inactive"}]}
{"smiles": "COC(=O)C1=CO[C@@H](O[C@@H]2O[C@H](CO)[C@@H](O)[C@H](O)[C@H]2O)[C@@H]2C(COC(C)=O)=C[C@H](O)[C@H]12", "values": [{"measurement": "Potency", "setting": "[1]", "result": "inactive"}, {"measurement": "Potency", "setting": "[2]", "result": "inactive"}]}
{"smiles": "CCCN1CCC(c2cccc(S(C)(=O)=O)c2)CC1", "values": [{"measurement": "Potency", "setting": "[1]", "result": "inactive"}, {"measurement": "Potency", "setting": "[2]", "result": "inactive"}]}
{"smiles": "C/C1=C\\C[C@]2(C)C(=O)C(O)=C([C@H](C)CO)[C@H]2C/C=C(\\C)[C@@H](O)CC/C(C)=C/CC1", "values": [{"measurement": "Potency", "setting": "[1]", "result": "inactive"}, {"measurement": "Potency", "setting": "[2]", "result": "inactive"}]}
{"smiles": "C=C(C(=O)OC)C1C(O)CC2(C)C(=O)CCC(O)(CO)C2C1O", "note": "(configuration not stated)", "values": [{"measurement": "Potency", "setting": "[1]", "result": "inactive"}, {"measurement": "Potency", "setting": "[2]", "result": "inactive"}]}
{"smiles": "C[C@@H]1O[C@@H](O[C@H]2[C@H](O)[C@@H](O)[C@H](OC[C@H]3O[C@@H](OC(=O)[C@]45CCC(C)(C)C[C@H]4C4=CCC6[C@@]7(C)CC[C@H](O[C@@H]8OC[C@H](O)[C@H](O[C@@H]9O[C@H](CO)[C@@H](O)[C@H](O)[C@H]9O)[C@H]8O)[C@@](C)(CO)C7CC[C@@]6(C)[C@]4(C)CC5)[C@H](O)[C@@H](O)[C@@H]3O)O[C@@H]2CO)[C@H](O)[C@H](O)[C@H]1O", "note": "(some centres not stated)", "values": [{"measurement": "activity change, negative = inhibition", "setting": "[1]", "result": "4.91% [at 19.1 µM]"}, {"measurement": "activity change, negative = inhibition", "setting": "[2]", "result": "3.05% [at 10.7 µM]"}]}
